In PubChem BioAssay (NCI) one finds growth data, which are given here for nine compounds.

Among the test systems are SK-MEL-2 melanoma; EKVX NSCLC; SN12C renal; UO-31 renal; ACHN renal; CAKI-1 renal; A498 renal; CCRF-CEM leukemia; MOLT-4 leukemia; SR leukemia; RPMI-8226 leukemia; OVCAR-8 ovarian; OVCAR-5 ovarian; OVCAR-4 ovarian; SK-OV-3 ovarian; OVCAR-3 ovarian; HS 578T breast; NCI/ADR-RES ovarian; TK-10 renal; IGROV1 ovarian.
Common to all, as to experiment: NCI-60 one-dose screen, 48 h (100 = growth as untreated, 0 = no growth, -100 = all killed)
Common to all, as to details: 10 µM unless noted

SMILES strings stand for the structures. About 83,000 compounds went through this panel and 20% of them were active in at least one assay; those are over-represented in the sample as a whole.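 How to read the values: 0–100, growth inhibition (40 = 60% inhibited); 0, no net growth; -100 to 0, cell death (-40 = 40% of starting cells died; -100 = all dead).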 A number with no mark means an inactive call. Calls of active or inactive are those of the source. Rule for the calls: active = growth percent below 10; inactive = the rest.

On to `CC(=O)c1nc2ccccc2n1CC(=O)c1cccc(Cl)c1`, for which the growth in the experiment on SK-MEL-2 melanoma is 61.9%; in the experiment on EKVX NSCLC, 17.1%; in the experiment on SN12C renal, 31.9%; in the experiment with UO-31 renal, 28.3%; with ACHN renal it was 51.3%; in the experiment with CAKI-1 renal, 5.79% (active). Also, the growth in the experiment with A498 renal is 88.5%; with CCRF-CEM leukemia it was 5.08% (active); in the experiment on MOLT-4 leukemia, 4.87% (active); in the experiment with SR leukemia, -12.6% (active); in the experiment with RPMI-8226 leukemia it was -11.8% (active); in the experiment with OVCAR-8 ovarian, 10.1%. Besides, the growth is 47.5% with OVCAR-5 ovarian; 22.9% in the experiment on OVCAR-4 ovarian; 17.5% in the experiment on SK-OV-3 ovarian; -31.3% (active) with OVCAR-3 ovarian; 19% in the experiment with HS 578T breast; 13.9% in the experiment with NCI/ADR-RES ovarian.
In the case of `COc1ccc(C(=O)COc2ccc(/C=C3\Oc4ccc(OC)cc4C3=O)cc2)cc1`, the growth was 86.4% in the experiment with SK-MEL-2 melanoma; 99.4% in the experiment with EKVX NSCLC; 101% in the experiment with SN12C renal; 105% with ACHN renal; 98.3% in the experiment on CAKI-1 renal; 98.9% in the experiment with A498 renal. Moreover, the growth with CCRF-CEM leukemia is 72.6%; in the experiment with MOLT-4 leukemia, 83.6%; in the experiment with RPMI-8226 leukemia it was 80.5%; in the experiment on OVCAR-8 ovarian, 88%; with OVCAR-5 ovarian, 117%; with OVCAR-4 ovarian, 115%. Also, the growth in the experiment with SK-OV-3 ovarian was 102%; with OVCAR-3 ovarian, 103%; in the experiment on HS 578T breast it was 97.3%; with NCI/ADR-RES ovarian, 109%.
Regarding `O=C1Nc2c(ccc(Cl)c2Cl)/C1=C\c1ccc(C(F)(F)F)cc1`, the growth in the experiment on SK-MEL-2 melanoma was 91.4%; in the experiment with EKVX NSCLC, 55.2%; with UO-31 renal, 57.9%; with TK-10 renal, 96.4%; in the experiment on ACHN renal, 86.5%; in the experiment with CAKI-1 renal, 65.9%. The growth with A498 renal was 102%; in the experiment with CCRF-CEM leukemia it was 6.78% (active); in the experiment with MOLT-4 leukemia, 44.3%; in the experiment on SR leukemia, 104%; with RPMI-8226 leukemia it was 62.8%; with OVCAR-8 ovarian, 85.1%. The growth was 83.9% in the experiment on OVCAR-5 ovarian; 75.1% in the experiment on OVCAR-4 ovarian; 88.2% with SK-OV-3 ovarian; 54.1% in the experiment with IGROV1 ovarian; 68.2% with OVCAR-3 ovarian; 63.9% in the experiment on HS 578T breast. Besides, the growth with NCI/ADR-RES ovarian was 85.8%.
With `Cc1cc(NS(=O)(=O)c2ccc(-c3cnc(C4CC4)o3)cc2)ccc1Cl`, the growth in the experiment on SK-MEL-2 melanoma is 45.3%; in the experiment with EKVX NSCLC it was 28.5%; with SN12C renal, 48.4%; in the experiment with UO-31 renal, 46.5%; in the experiment with ACHN renal it was 40.4%; in the experiment with A498 renal it was -17.8% (active). The growth was 14.4% with CCRF-CEM leukemia; 17.8% in the experiment with MOLT-4 leukemia; 24.8% in the experiment with RPMI-8226 leukemia; 12.9% with OVCAR-8 ovarian; 22% in the experiment on OVCAR-5 ovarian; 44.7% in the experiment on OVCAR-4 ovarian. The growth in the experiment on SK-OV-3 ovarian was 32.4%; in the experiment with IGROV1 ovarian, 27.7%; with OVCAR-3 ovarian, -20.9% (active); in the experiment with HS 578T breast, 11.9%; in the experiment on NCI/ADR-RES ovarian, 0.314% (active).
On to `OCC(O)c1nc2ccc3[nH]ncc3c2c2c1CCCC2` (configuration not stated), for which the growth was 9.63% (active) in the experiment on SK-MEL-2 melanoma; 5.55% (active) in the experiment with EKVX NSCLC; 11.8% with SN12C renal; 7.51% (active) in the experiment with UO-31 renal; 4.18% (active) in the experiment with ACHN renal; 7.54% (active) with CAKI-1 renal. Also, the growth with CCRF-CEM leukemia was 6.71% (active); in the experiment on MOLT-4 leukemia, 1.37% (active); in the experiment on SR leukemia, -4.58% (active); in the experiment on RPMI-8226 leukemia, 10.2%; in the experiment on OVCAR-8 ovarian it was 10.8%; in the experiment on OVCAR-5 ovarian, 10.2%. Moreover, the growth in the experiment with OVCAR-4 ovarian was 50.4%; with IGROV1 ovarian, 10.4%; with OVCAR-3 ovarian it was 16.1%; in the experiment on HS 578T breast, -10.5% (active); with NCI/ADR-RES ovarian, 9.22% (active).
For `COc1cccc2c1C(=O)c1c(O)c3c(c(O)c1C2=O)C[C@](O)(C(=O)CO)C[C@H]3O[C@@H]1C[C@@H](NC(=O)CCCN(C)C2(c3ccc(F)cc3)CC3CCC2C3)[C@H](O)[C@@H](C)O1` (some centres not stated), the growth with SK-MEL-2 melanoma is 47.1%; in the experiment with EKVX NSCLC it was -46.3% (active); with UO-31 renal, 71.7%; in the experiment with TK-10 renal, 54.6%; with ACHN renal, -86% (active); in the experiment with CAKI-1 renal it was 61.9%. The growth in the experiment on A498 renal was 52.5%; in the experiment on CCRF-CEM leukemia, -29% (active); in the experiment with MOLT-4 leukemia, -37% (active); in the experiment on SR leukemia, -60.2% (active); in the experiment on RPMI-8226 leukemia, -41% (active); in the experiment with OVCAR-8 ovarian it was -43.1% (active). Also, the growth with OVCAR-5 ovarian was -48.3% (active); in the experiment with OVCAR-4 ovarian, -68.9% (active); with SK-OV-3 ovarian, 84.4%; in the experiment on IGROV1 ovarian, 55.2%; in the experiment on OVCAR-3 ovarian, -84.8% (active); with HS 578T breast it was 51.2%. Also, the growth in the experiment on NCI/ADR-RES ovarian was 82.4%.
With `Cc1ccc(C2Oc3ccccc3C3CC(c4cccs4)=NN32)cc1` (configuration not stated), the growth in the experiment on SK-MEL-2 melanoma is 98.2%; in the experiment with EKVX NSCLC, 80.9%; in the experiment on SN12C renal, 92.5%; with UO-31 renal, 65.3%; with ACHN renal, 98.7%; with A498 renal, 107%. Also, the growth is 95.3% with CCRF-CEM leukemia; 97.5% in the experiment on MOLT-4 leukemia; 102% in the experiment on SR leukemia; 95.3% in the experiment with RPMI-8226 leukemia; 99.7% with OVCAR-8 ovarian; 102% in the experiment with OVCAR-5 ovarian. Also, the growth in the experiment on OVCAR-4 ovarian was 93.6%; in the experiment with SK-OV-3 ovarian, 90.1%; in the experiment with IGROV1 ovarian, 80.2%; in the experiment on OVCAR-3 ovarian it was 100%; in the experiment with HS 578T breast, 86.7%; with NCI/ADR-RES ovarian it was 96.6%.
As for `Nc1nc2ccc3[nH]ncc3c2c2c1CCCC2`, the growth is -7.53% (active) with SK-MEL-2 melanoma; -4.32% (active) in the experiment with EKVX NSCLC; 11.3% in the experiment on SN12C renal; 5.99% (active) with UO-31 renal; 3.71% (active) in the experiment on ACHN renal; 6.67% (active) with CAKI-1 renal. For the same compound, the growth is 0.983% (active) in the experiment with CCRF-CEM leukemia; -2.01% (active) with MOLT-4 leukemia; -16.6% (active) in the experiment with SR leukemia; 6.83% (active) with RPMI-8226 leukemia; 7.6% (active) in the experiment on OVCAR-8 ovarian; 16.2% in the experiment with OVCAR-4 ovarian. Further, the growth was 16.6% in the experiment on SK-OV-3 ovarian; 8.21% (active) in the experiment on IGROV1 ovarian; 5.2% (active) in the experiment with OVCAR-3 ovarian; -9.88% (active) with HS 578T breast; 2.46% (active) in the experiment with NCI/ADR-RES ovarian.
For `CC[N+](CC)=c1sc2c(s1)C(c1ccc(Cl)cc1)Oc1ccc(Cl)cc1-2` (configuration not stated), the growth was -31.3% (active) in the experiment on SK-MEL-2 melanoma; 16.4% in the experiment on EKVX NSCLC; 5.19% (active) in the experiment with SN12C renal; 70.5% in the experiment on UO-31 renal; 88.5% with ACHN renal; 28.6% with A498 renal. In addition, the growth was -17% (active) in the experiment on CCRF-CEM leukemia; -10.1% (active) in the experiment on MOLT-4 leukemia; 14.8% in the experiment on SR leukemia; -31.4% (active) in the experiment with RPMI-8226 leukemia; 10.7% in the experiment with OVCAR-8 ovarian; 15.1% with OVCAR-5 ovarian. Further, the growth with IGROV1 ovarian is 9.22% (active); in the experiment on OVCAR-3 ovarian, 1.97% (active); in the experiment on HS 578T breast, 18.3%; with NCI/ADR-RES ovarian, 88.9%.
